Tests used:
Settings in all cases: concentration: 1 μM, replicates: in singlicate; n = 1
KIT = system: KIT
LATS1 = system: LATS1
LATS2 = system: LATS2
LCK = system: LCK
LIMK1 = system: LIMK1
LIMK2 = system: LIMK2
LKB1 = system: T1, LKB1
T1 construct: gene STK11

LOK = system: T2, LOK
T2 construct: gene STK10

LRRK2 = system: LRRK2
LTK = system: LTK
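Also: KINOMEscan kinase panel screen.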

Row | Structure (SMILES) | %Inh (KIT) [%] | %Inh (LATS1) [%] | %Inh (LATS2) [%] | %Inh (LCK) [%] | %Inh (LIMK1) [%] | %Inh (LIMK2) [%] | %Inh (LKB1) [%] | %Inh (LOK) [%] | %Inh (LRRK2) [%] | %Inh (LTK) [%]
1 | O=C(Nc1n[nH]c2nc(-c3nccs3)c(Br)cc12)C1CCCC1 [SB-742609] | 7 | 9 | 0 | 9 | 19 | 0 | 0 | 0 | 35 | 0
2 | COc1ccc(Nc2nccc(NCCNC(=O)Nc3ccccc3F)n2)cc1 [GSK1379901] | 57 | 44 | 0 | 20 | 4 | 3 | 0 | 0 | 0 | 0
3 | O=C(Nc1n[nH]c2cc(-c3cccc(F)c3F)ccc12)C1CC1 [SB-733894] | 18 | 0 | 22 | 0 | 0 | 0 | 0 | 0 | 0 | 0
4 | Cl.NC(=O)c1cccc(Nc2nccc(Nc3ccc(Oc4cccc(Cl)c4)c(Cl)c3)n2)c1 [GW659008] | 46 | 0 | 0 | 68 | 43 | 4 | 0 | 15 | 11 | 0
5 | COc1cc2ncn(-c3cc(OCC4CCCO4)c(C(N)=O)s3)c2cc1OC (stereo not shown) [GSK204607] | 16 | 0 | 10 | 7 | 0 | 16 | 0 | 96.9 | 0 | 11
6 | COc1cccc(NC(=O)NC2CCN(c3ccnc(Nc4ccc(F)cc4)n3)C2)c1 (stereo not shown) [GSK1379721] | 63 | 0 | 0 | 1 | 0 | 5 | 25 | 0 | 0 | 0
7 | O=C(Nc1ccc2c(c1)OCO2)NC1CCN(c2ccnc(Nc3ccc(F)cc3)n2)C1 (stereo not shown) [GSK1379724] | 54 | 0 | 0 | 12 | 41 | 0 | 0 | 0 | 28 | 0
8 | Cc1c(O)cccc1Nc1ccnc2ccc(C(F)(F)F)cc12.Cl [GW466413] | 17 | 0 | 0 | 73 | 0 | 0 | 0 | 0 | 58 | 28
9 | Cc1csc(-c2nc(Nc3ccncc3)c3ccccc3n2)n1 [GW869640] | 12 | 19 | 20 | 2 | 15 | 2 | 43 | 40 | 31 | 18
10 | Cc1ccc(-c2cc(-c3c[nH]nc3-c3ccccn3)ccn2)cc1 [GW684088] | 23 | 0 | 6 | 7 | 0 | 17 | 12 | 0 | 0 | 0
11 | CCn1c(-c2cccnc2O)nc2cnccc21 [SB-736715] | 0 | 0 | 0 | 0 | 0 | 0 | 27 | 0 | 0 | 0
12 | COc1ccc2nc(-c3cccc(C)n3)nc(Nc3ccncc3)c2c1 [GSK204919] | 26 | 0 | 0 | 4 | 20 | 3 | 0 | 0 | 0 | 0
13 | Cc1cccc(-c2nc(Nc3ccc4[nH]ncc4c3)c3ccccc3n2)n1 [GW857175] | 3 | 1 | 50 | 10 | 6 | 2 | 14 | 19 | 15 | 0
14 | O=C1NC(=O)C(N2CCc3ccccc32)=C1c1ccccc1Cl [SB-373598] | 2 | 0 | 19 | 35 | 21 | 15 | 2 | 10 | 0 | 99.1
15 | Cc1cccc(-c2nc(-c3ccc(S(C)(=O)=O)cc3)sc2-c2ccnc(NCCc3ccccc3)c2)c1 | 98.4 | 13 | 0 | 0 | 0 | 4 | 0 | 0 | 0 | 0
16 | Fc1cc(Cl)ccc1Nc1ccnc2cc(-c3ccc(CN4CCCCC4)o3)ccc12 [GW560116] | 61 | 3 | 0 | 35 | 0 | 0 | 0 | 0 | 0 | 8

— article PMC5540273 (PLoS ONE, 2017)
